How the values were obtained:
Format in all cases: functional
[1] = molecular target: Solute carrier family 2, facilitated glucose transporter member 1 (Homo sapiens) (UniProt P11166); assay: ST_JUDE_LEISH: Cytotoxicity at 2uM final concentration against transgenic Leishmania Mexicana promastigotes LmGLUT1 that are glucose transport deficient and complemented with the human glucose transporter GLUT1. Activity is measured by DNA content using SYBR green in vitro
[2] = molecular target: Hexose transporter 1 (Plasmodium falciparum) (UniProt O97467); assay: ST_JUDE_LEISH: Cytotoxicity at 2uM final concentration against transgenic Leishmania Mexicana promastigotes LmPfHT that are glucose transport deficient and complemented with the Plasmodium falciparum hexose transporter. Activity is measured by DNA content using SYBR green in vitro
[3] = molecular target: Glucose transporter (Leishmania mexicana) (UniProt O61059); assay: ST_JUDE_LEISH: Cytotoxicity at 2uM final concentration against transgenic Leishmania Mexicana promastigotes LmGT2 that are glucose transport deficient and complemented with the L. Mexicana glucose transporter 2. Activity is measured by DNA content using SYBR green in vitro

Sequence of Solute carrier family 2, facilitated glucose transporter member 1 (Homo sapiens) (P11166 whole entry): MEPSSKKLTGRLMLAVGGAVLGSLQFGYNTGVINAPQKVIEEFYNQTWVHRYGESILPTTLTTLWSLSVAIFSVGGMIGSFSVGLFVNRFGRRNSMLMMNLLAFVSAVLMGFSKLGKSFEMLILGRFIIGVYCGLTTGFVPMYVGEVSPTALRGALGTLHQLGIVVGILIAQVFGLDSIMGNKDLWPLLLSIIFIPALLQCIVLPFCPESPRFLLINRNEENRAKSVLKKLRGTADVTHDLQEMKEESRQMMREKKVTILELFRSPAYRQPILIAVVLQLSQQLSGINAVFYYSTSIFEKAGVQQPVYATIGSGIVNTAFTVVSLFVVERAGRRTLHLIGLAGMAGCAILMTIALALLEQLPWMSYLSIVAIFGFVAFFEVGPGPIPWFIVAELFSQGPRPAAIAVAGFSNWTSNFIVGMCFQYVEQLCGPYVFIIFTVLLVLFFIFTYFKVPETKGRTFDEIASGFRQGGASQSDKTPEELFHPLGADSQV

SMILES | inhibition [1] [%] | inhibition [2] [%] | inhibition [3] [%]
CCOc1ccc(C=CC(=O)Nc2ccc3nc(N4CCOCC4)cc(C)c3c2)cc1OC | 10.1 | 9.63 | 4.75
Cc1ccccc1CNc1ccc2nc(N)nc(N)c2c1 | 1.01 | 2.12 | -0.21
Cc1c(C)c2c(c(C)c1O)CCC(C)(CCC(=O)O)O2 (centres undefined) | 0.86 | 2.15 | 1.82
CSc1ccccc1NC(=S)NC1CCN(CCCCCNC(=O)/C=C/c2ccc(Cl)c(Cl)c2)CC1 | 4.66 | 4.89 | 4
Cc1ccc(CNC(=O)[C@H](CCCN)Nc2nc(NCC3CCCCC3)ncc2C)cc1 | 3.55 | 2.8 | 2.97
CC(C)CN1CCN(c2nc(C#N)c3c(c2C(=S)NC2CCCCC2)CC(C)(C)OC3)CC1 | 0.49 | -1.31 | -1.75
CC(C)(C)OC(=O)NCc1ccc(Nc2nnc(-c3ccc(OCC(=O)NC[C@@H]4CC[C@H]5C[C@@H]4C5(C)C)c([N+](=O)[O-])c3)o2)cc1 | 2.01 | 2.91 | 0.68
O=C(/C=C/c1ccc(Cl)c(Cl)c1)N1CCC(CN2CCC(c3nc4ccccc4n3CCCO)CC2)CC1 | 4.72 | 4.22 | 5.85
O=C(NC1CCCCN(Cc2ccccc2O)C1)c1cccc(Cl)c1 (centres undefined) | 1.27 | 1.65 | -1.89
CCCc1cc(Cc2cnc(N)nc2N)ccc1OCCCCCC(=O)O | 1.42 | 2.24 | 1.32
CN1CCC(C(=O)Nc2ccc(-c3cccc(-c4nc5cc(C(F)(F)F)ccc5[nH]4)c3)cc2)CC1 | 0.78 | 2.62 | 2.31
CN1CCc2ccc(NC(=O)Nc3cccc(C(=O)c4ccccc4)c3)cc2C1 | 3.19 | 2.01 | 1.86
C=C1C(C(=O)OCC)=CN(CC)c2cc(O[C@@H]3CCN(C(=O)OC(C)(C)C)C3)ccc21 | 6.89 | 5.44 | 6.99
COc1ccc(CN2CCCN(Cc3cccc(NC(=O)c4ccc(Cl)c(Cl)c4)c3)CC2)cc1 | 2.61 | 4.62 | 0.01
COc1ccc(CNC(=O)c2cnc3c(O)cccc3c2Nc2cccc(NC(=O)c3ccc(Cl)c([N+](=O)[O-])c3)c2)cc1 | 0.79 | 6.77 | 4.02
CCCc1cc(Cc2cnc(N)nc2N)cc2c1OC(C)C2C (centres undefined) | 8.26 | 8.61 | 5.24
COC(=O)c1ccc2nc(-c3ccc(/C=C/C(=O)NCc4ccc(Cl)c(Cl)c4)cc3)[nH]c2c1 | 3.11 | 0.43 | 4.71
CN(C)c1ccc(-c2ccc(C(=O)NC3CCN(Cc4ccc(C(C)(C)C)cc4)CC3)s2)cc1 | 2.66 | 1.51 | -2.12
Cc1cccc(Cn2ccc3c(N)nc(N)nc32)c1 | 4.57 | 3.14 | 3.04
CCN1C(=O)C(=NN=C(S)N2CCCC2)c2ccccc21 | -0.3 | -1.51 | -3.35
CSc1cccc(Nc2nc3ccc(S(=O)(=O)NCC(C)C)cc3n2C(C)C(C)C)c1 (centres undefined) | 2.75 | 4.12 | 2.98
CCc1cn2c3c(cc(C(=O)N[C@@H](Cc4ccccc4)[C@H](O)CNC4CCCC4)cc13)N(C)S(=O)(=O)CC2 | 8.55 | 9.26 | 5.93
O=C(NCc1ccccc1)C1Cc2c([nH]c3ccc(Br)cc23)C2(CCN(Cc3ccccc3)CC2)N1 (centres undefined) | 2.61 | 3.23 | 1.63
O=C(Nc1ccc2c(c1)CCN2C1CCN(Cc2ccc(O)cc2)C1)c1ccco1 (centres undefined) | 0.95 | 2.04 | -0.34
CCOC(=O)c1cn(CC)c2cc(N3CCCCC3)c(F)cc2c1=O | 3.39 | 3.64 | 4.37

SMILES | inhibition [1] [%] | inhibition [2] [%] | inhibition [3] [%]
Cc1cc(N[C@@H](Cc2ccccc2)C(=O)NC2CCCC2)nc(NCCCOC(C)C)n1 | 7.62 | 3.46 | 0.61
COC(=O)c1ccc2nc(-c3ccc(C(=O)NCc4ccc(Cl)c(Cl)c4)cc3)[nH]c2c1 | 3.81 | 3.6 | 3.51
COc1cc2nccc(Nc3ccc4c(cnn4Cc4cccc(F)c4)c3)c2cc1OC | 6.91 | 4.66 | 1.56
CN1CCC(N(Cc2ccc(-c3ccc(C(F)(F)F)cc3)cc2)C(=O)Cn2c(SCc3cccc(F)c3F)cc(=O)c3c2CCC3)CC1 | -1.29 | 0.12 | 1.56
COc1cc(C(=O)N2CCOC(CCN3CCC[C@H]3C(=O)Nc3ccccc3)(c3ccc(Cl)c(Cl)c3)C2)cc(OC)c1OC (some centres undefined) | 6.58 | 5.14 | 2.89
O=C(Nc1cc(Cl)cc(Cl)c1)c1cnn(-c2ccc(F)cc2)c1C1CCNCC1 | -0.33 | -0.39 | 1.72
COc1ccc2c(=NN=Cc3cccc(F)c3)cc(C)[nH]c2c1 | -1.29 | 4.27 | 1.95
CC(C)(C)c1cc(C(=O)Nc2ccc(C(=N)N)cc2)c(O)c(C(C)(C)C)c1 | -0.84 | 3.05 | 1.59
CCc1cc2c(cc1CC)CC(NC[C@@H](O)c1ccc(O)c3[nH]c(=O)ccc13)C2 | 1.34 | 1.76 | 2.1
CN(C)Cc1ccc(-c2cc3c(Nc4ccc(OCc5cccc(F)c5)c(Cl)c4)ncnc3s2)[nH]1 | 2.15 | 2.19 | 2.33
CC(C)OC(=O)c1ccccc1S(N)(=O)=O | 15.3 | 12.7 | 7.97
Nc1ccc(-c2nc3cc(Cc4ccc5[nH]c(-c6ccc(N)cc6)nc5c4)ccc3[nH]2)cc1 | 0.06 | -2.2 | -2.11
COc1ccc(-c2nc3cccnc3n2CC(=O)Nc2c(C)cc(C)cc2C)c(OC)c1 | -0.28 | -1.73 | 1.82
CSc1nc2nc(C)c(Cc3cccc(C(F)(F)F)c3)c(C)n2n1 | 0.17 | 0 | -1.61
CN(C)CCCN1C(=O)c2[nH]nc(-c3ccc(Cl)cc3O)c2C1c1ccc(Cl)cc1 (centres undefined) | 0.82 | 0.66 | 1.69
COc1ccc(-c2nonc2NC(=O)c2cccc(C)c2)cc1OC | 11.9 | 10.7 | 10.1
CCn1ccc2c(N3CCCC3=O)cc(C(=O)N[C@@H](Cc3ccccc3)[C@H](O)CNC(C)(C)CCCC(C)C)cc21 | 0 | 0.39 | 0.34
CC(C)(C)c1ccc(CN2CCCCC(NC(=O)c3cc(-c4cccc(F)c4)cs3)C2)cc1 (centres undefined) | -2.41 | -3.63 | -0.11
Cc1ccc(C2(CN3CCC(NC(=O)c4cc[nH]n4)CC3)CCCCC2)cc1 | 0.21 | -1.4 | -0.05
Cc1ccc(C)c(NC(=O)Nc2ccc(Nc3nc(C)cc(N4CCOCC4)n3)cc2)c1 | 1.4 | 0.2 | -5.61
COc1cccc(C(=O)NCc2cccs2)c1OCc1ccccc1 | 1.77 | 0.89 | 1.15
CC(C)OCCCNC(=O)c1nc(-c2cccc(C(F)(F)F)c2)sc1C(C)C | 3.62 | 4.03 | 4.46
CN(C)c1cc(NC(=O)Nc2ccc(SC(F)(F)F)cc2)c2ccccc2n1 | -0.23 | 0.11 | 0.58
COc1cccc2cc(C(=O)N[C@@H](CC(C)C)C(=O)NC(/C=N/NC(=O)c3ccccc3)CCc3ccccc3)oc12 (some centres undefined) | -0.59 | 2.83 | 0.75
Cn1cncc1-c1ccc2c(-c3ccsc3)cnc(N)c2c1 | 5.58 | 6.85 | 6.81

SMILES | inhibition [1] [%] | inhibition [2] [%] | inhibition [3] [%]
Cc1nc(N)nc(N)c1CCCOc1ccc(Br)cc1 | 6.19 | 4.15 | -1.62
COc1ccc(Br)cc1/C=C/C(=O)Nc1ccc2c(c1)CCCN(C)C2 | 0.84 | 3.78 | 3.56
CNCCNCc1cccc(-c2cccc(-c3nc4cc(C(F)(F)F)ccc4[nH]3)c2)c1 | 2.15 | 1.32 | 0.13
COc1ccc2c(Nc3ccc(N4CCN(C)CC4)cc3)cc(C)nc2c1 | 9.36 | 6.21 | 4.55
O=C(Nc1ccccc1)c1c[nH]cn1 | 0.43 | 2.14 | -0.23
CC1(C)NC(N)=NC(=N)N1OCOc1cc(Cl)c(Cl)cc1Cl | -2.15 | 0.84 | 6.16
CN1CCC(NCc2cccc(-c3cccc(S(=O)(=O)NCc4ccccc4)c3)c2)CC1 | 4.86 | -2.65 | 2.47
Cc1c(-c2ccc(C(=O)NC3CC(C)(C)NC(C)(C)C3)cc2)[nH]c2cc(Cl)c(Cl)cc12 | 10.9 | 8.08 | 13.8
CCC1CN2CCc3c([nH]c4ccc(OC)cc34)C2CC1CC1NCCc2cc(OC)c(OC)cc21 (centres undefined) | 3.04 | 3.2 | 4.05
COc1ccccc1CCCON1C(=N)N=C(N)NC1(C)C | 5.24 | 5.03 | 4.51
O=C(NCCCCN1CCC(c2ccc3c(c2O)CCCC3)CC1)c1ccc(NC(=O)c2ccc(Cl)cc2)cc1 | 1.7 | 2.56 | 0.97
CC(C)c1cccc(OCC2CCN(c3ccc(C(=O)Nc4ccccc4)cn3)CC2)c1 | 11.2 | 10.6 | 9.04
COc1ccc(-c2ccc(NC(=O)c3cccc(C#N)c3)cc2)cc1CN1CCCC(C(N)=O)C1 (centres undefined) | 3.09 | 2.51 | 5.2
CC(N)(Cc1ccc(O)cc1)c1nnn[nH]1 (centres undefined) | -0.06 | 1.3 | -0.23
CS(=O)(=O)CCNCc1nc(-c2ccc3c(Nc4ccc(F)c(O)c4)ccnc3c2)cs1 | 0.96 | 0.78 | 0.48
CN1CCC(N(Cc2ccc(-c3ccc(C(F)(F)F)cc3)nc2)C(=O)Cn2c(CCc3cccc(F)c3F)cc(=O)c3ccccc32)CC1 | 6.73 | 6.06 | 7.68
O=C(Nc1cccnc1)c1cc(-c2cccnc2)nc2ccc(Cl)cc12 | 6.95 | 2.76 | 1.98
Nc1nc(N)c2c(Oc3cccnc3)cccc2n1 | 0.1 | -1.61 | -0.57
CN(C)c1ccc2c(c1)Sc1cc(N(C)C)ccc1N2C(=O)CCCC(=O)O | 5.15 | 1.94 | -0.96
COc1ccc2nccc([C@@H](O)CN3CCC(NCc4ccc5sc(=O)[nH]c5c4)CC3)c2c1 | 1.84 | 5.11 | 1.2
Oc1ccc2ccccc2c1CNCCC1CCCCC1 | 0.07 | 0.52 | 1.73
CCCCCCn1c(Sc2ccc(C#N)c([N+](=O)[O-])c2)nnc1-c1ccccc1 | 8.64 | 11.1 | 6.76
O=C1CCCN1CCCNCc1cccc(-c2cccc(-c3nc4cc(F)ccc4[nH]3)c2)c1 | 0.85 | 1.31 | 0.04

Reference: ChEMBL document CHEMBL3433997, “St. Jude Leishmania screening dataset” (2016)
